In PubChem BioAssay AID652104 (National Center for Advancing Translational Sciences (NCATS), 2013) one finds Potency and growth rescue (activation) data, which are given here for 101 compounds.

Each structure is given as a SMILES string. Out of some 410,000 compounds screened, about 7,200 (1.8%) were called active. Where a call stands in place of a potency, no number is given. Roughly 7% stayed inconclusive and do not appear here. Calls follow the shape of the dose curve; as a rule, active = well fitted activation curve with a large enough effect; inconclusive = small, poorly fitted or top-dose-only effect, or another doubt; inactive = no such curve, though single readings can be large or run the other way. Many of the other results were omitted from the sample, so actives are more common in it than they were.
Potency is read from the fitted curve at half-maximal effect.

The nature of this assay: qHTS of TDP-43 Inhibitors. Also: nearly all actives have a fitted effect of over 50% in size. Particulars: TDP-43 expressing yeast growth rescue, BacTiter-Glo, 24 h; series mostly up to 46.1 µM. The method in brief: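 Yeast expressing TDP-43 (pregrown in raffinose, seeded at OD600=0.02 in galactose medium) exposed to compounds 24 hr at 30 deg C. Growth read by BacTiter-Glo luminescence; rescue of toxicity appears as increased signal.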
For orientation: Quantitative high-throughput screening tests each substance at several concentrations.
With `CCS(=O)(=O)N1CCN(C(=O)c2cccs2)CC1`, the Potency result was “inactive”.

In the case of `COc1ccccc1CNC(=O)c1cc(-c2cc(Cl)ccc2C)n[nH]1`, the Potency result was “inactive”.

`CC(C)Sc1oc(-c2cccs2)nc1S(=O)(=O)c1ccc(Cl)cc1`: the Potency entry was “inactive”.

As to `COc1ccc(C=C2CCC3C(CCCC34OCCO4)C2=O)cc1` (stereo unspecified), the Potency entry is “inactive”.

With `CC(C)Oc1cc(F)ccc1-c1cc(C(=O)Nc2cccc(Cl)c2)[nH]n1`, the Potency entry was “inactive”.

For `CCOC(=O)CSc1nc2ccc(C)cc2n2cnnc12`, the Potency result is “inactive”.

Turning to `COc1ccc(OCC(=O)Nc2cc(C)c(Cl)cc2OC)c([N+](=O)[O-])c1`, the Potency result is “inactive”.

On to `CC(Cc1cccs1)NC(=O)c1cccc(Cl)c1` (stereo unspecified), for which the growth rescue (activation) was -15.2% [at 0.397 µM] (inactive).

In the case of `Cc1ccc2oc(=O)c3cnn(CC(=O)N4CCN(c5cccc(Cl)c5)CC4)c3c2c1`, the Potency entry is “inactive”.

Regarding `Cc1c(C(N)=O)sc2ncn(CCOc3ccccc3)c(=O)c12`, the Potency entry is “inactive”.

`Cc1ccccc1S(=O)(=O)NC(=O)C1(C)CCN1C(=O)C1(c2ccc(Cl)cc2)CC1` (stereo unspecified): the Potency was 28.2 µM (active).

In the case of `Nc1cccc(-c2cc(-c3ccccc3)nc(-c3cccc(N)c3)n2)c1`, the Potency is 14.1 µM (active).

`Cc1nn(C)c2c1c(C(F)(F)F)cc(=O)n2C(C)C(=O)NCc1ccc(Cl)cc1` (stereo unspecified): the Potency result was “inactive”.

Take `COc1ccc([C@H]2CC(=O)C=C(/C=C/c3ccc(Cl)cc3)C2)cc1`: the Potency entry was “inactive”.

Turning to `COC(C/C=C/C(=O)[C@@H](C)OCc1ccccc1)OC`, the Potency is 20 µM (active).

For `CCOc1ccc(CCNC(=O)c2csc3c2CCCCC3)cc1`, the Potency result was “inactive”.

Regarding `COCCNc1cc(-c2ccccc2)nc2cc(-c3cccc(F)c3)nn12`, the Potency is 3.16 µM (active).

As for `CC1CCCCN1Cc1c(O)ccc2c(=O)c(-c3cccc(Cl)c3)c(C(F)(F)F)oc12` (stereo unspecified), the Potency entry is “inactive”.

On to `COc1ccc(CCNC(=O)c2ccc(-n3c(C)cc4c3CCCC4)cc2)cc1OC`, for which the Potency entry was “inactive”.

Regarding `Cc1ccc2c(c1)N(C(=O)CCC(=O)N1CCc3ccccc3C1)CCO2`, the Potency entry was “inactive”.

As for `Cc1ccc(OCC(=O)Nc2ccc(OCc3cc(=O)n4c(C)csc4n3)cc2)cc1C`, the Potency result was “inactive”.

`CCCCC12CN3CC(C)(CN(C1)C3c1ccc(O)c(OC)c1)C2=O` (stereo unspecified): the Potency entry is “inactive”.

As for `Cc1ccc2oc3c(c(=O)c2c1)C(c1ccc(O)cc1)N(Cc1ccc2c(c1)OCO2)C3=O` (stereo unspecified), the Potency result is “inactive”.

Consider `CCCOc1ccccc1C1CC(=O)Nc2cc3c(cc21)OCO3` (stereo unspecified), for which the Potency was 20 µM (active).

As for `Cc1nc(Cl)cc(N/N=C/c2ccccc2)n1`, the Potency was 7.94 µM (active).

For the compound `O=C(CSc1nn(-c2ccc(F)cc2)c(=S)s1)NC1CCS(=O)(=O)C1` (stereo unspecified), the Potency entry is “inactive”.

As to `COc1cc(NC(=O)c2nn(-c3ccc(C)cc3)c(=O)c3c2c2ccccc2n3C)cc(OC)c1OC`, the Potency result was “inactive”.

Take `COc1ccccc1N1CCN(S(=O)(=O)CCNC(=O)COc2ccc(F)cc2)CC1`: the Potency entry was “inactive”.

As to `Cc1ccc(C2CCN(C(=O)c3cnn(-c4ccccc4Cl)c3C3CCN(C(=O)OC(C)(C)C)CC3)C2)cc1` (stereo unspecified), the Potency entry is “inactive”.

With `C=CCNc1nc(N)c([N+](=O)[O-])c(NC2CCCCC2)n1`, the Potency was 7.08 µM (active).

As to `Cc1cc(C)cc(Nc2ncnc3onc(-c4ccc(F)cc4)c23)c1`, the Potency entry is “inactive”.

In the case of `COc1ccc(C2CC(=O)NC(=O)C2)cc1`, the Potency entry is “inactive”.

Regarding `CCc1ccc(Nc2nn3c(=O)c4cc5c(cc4nc3s2)OCO5)cc1`, the Potency result is “inactive”.

For `COc1ccccc1N1CCN(c2ccc([N+](=O)[O-])nc2)CC1`, the Potency result was “inactive”.

For `CCN(CC)S(=O)(=O)c1ccc2c(c1)N(CC(=O)NCc1ccccc1)C(=O)CS2`, the Potency result was “inactive”.

Consider `Cn1cc(S(=O)(=O)NC(c2ccccc2)c2ccccc2)c(=O)n(C)c1=O`, for which the Potency entry is “inactive”.

`COc1ccc(-c2nc3ccc(Br)cn3c2Cc2ccc(C)cc2)cc1OC`: the Potency is 15.8 µM (active).

In the case of `Cc1cccc(-n2ccnc2SCC(=O)Nc2cccc3ccccc23)c1C`, the Potency is 22.4 µM (active).

On to `O=C1c2ccccc2S(=O)(=O)N1CC(O)Cn1c2ccccc2c2ccccc21` (stereo unspecified), for which the Potency is 11.2 µM (active).

For the compound `Cc1ccc2c(N)c(C(=O)c3ccccc3)sc2n1`, the Potency is 14.1 µM (active).

`O=C(Nc1nc2c(s1)CCCC2)c1ccccc1F`: the Potency result is “inactive”.

For `CC(C)Cn1c(-c2ccc(S(=O)(=O)N3CCOCC3)cc2)csc1=Nc1cc(Cl)ccc1Cl`, the Potency result is “inactive”.

`CCOc1ccc(NC(=O)CN(Cc2ccccc2)S(=O)(=O)c2ccc(Cl)cc2)cc1`: the Potency result is “inactive”.

In the case of `COc1ccc(OC)c(CCNC(=O)CCCn2c(=O)c3cccn3c3cccnc32)c1`, the Potency result was “inactive”.

For `CCOC(=O)c1cnc2c(C)cc(Cl)cc2c1NCCc1ccc(OC)c(OC)c1`, the Potency entry was “inactive”.

Take `CC(Sc1oc(-c2ccco2)nc1S(=O)(=O)c1ccc(Br)cc1)c1ccccc1` (stereo unspecified): the Potency result is “inactive”.

As for `COc1ccc(Cl)cc1NC(=O)c1cccc(N2C(=O)C3CC=CCC3C2=O)c1` (stereo unspecified), the Potency is 11.2 µM (active).

Turning to `CCc1cc2c(cc3c(=O)n(CC(=O)NCCc4ccc(OC)c(OC)c4)ncn32)s1`, the Potency result is “inactive”.

On to `CC(C)(C)c1ccc(OCC(=O)N2CCC(c3nc4ccccc4s3)CC2)cc1`, for which the Potency result is “inactive”.

Turning to `O=C(c1ccc(CN2CCOCC2)cc1)N1CCN(c2ccccc2F)CC1`, the Potency entry is “inactive”.

As to `CCOc1ccc(-c2nonc2NC(=O)c2oc3ccc(CC)cc3c2C)cc1`, the Potency result is “inactive”.

As for `CCCSc1ncc(Cl)c(C(=O)Nc2sc3c(c2C(=O)NCCOC)CCCC3)n1`, the Potency entry is “inactive”.

As for `CN(C(=O)CSc1nc2ccc(NC(=O)COc3ccccc3)cc2s1)c1ccccc1`, the Potency result was “inactive”.

For the compound `COc1ccc(CNc2nc(-c3ccc(Cl)cc3)nn2S(=O)(=O)c2ccc(C)cc2)cc1`, the Potency entry is “inactive”.

Take `Cc1nnc(NC(=O)CSc2nc3c([nH]c4ccccc43)c(=O)n2-c2cccc(Cl)c2)s1`: the Potency result is “inactive”.

In the case of `CC(C)NS(=O)(=O)c1ccc(NC(=O)C2CCCCC2)cc1`, the Potency entry was “inactive”.

Take `CC(C)(C)c1ccc(S(=O)(=O)NC(=O)C2(C)CCN2C(=O)CC2CC2)cc1` (stereo unspecified): the Potency entry is “inactive”.

Regarding `COc1ccccc1-c1cc(C(F)(F)F)nc(S(=O)(=O)CCCC(=O)Nc2cc(C)ccc2O)n1`, the Potency entry was “inactive”.

In the case of `COc1ccccc1NC(=O)c1cc(S(=O)(=O)NCCc2ccccc2)ccc1F`, the Potency result is “inactive”.

As for `CCOc1ccc(-c2cc(C)n3nc(C(=O)Nc4ccc(C)c(C)c4)cc3n2)cc1`, the Potency entry was “inactive”.

Consider `Cc1ccc(Cc2c(-c3ccco3)nc3ccc(Cl)cn23)cc1`, for which the Potency was 6.31 µM (active).

On to `O=C(c1cccc2ccccc12)N1CCN(c2ccccc2F)CC1`, for which the Potency is 12.6 µM (active).

In the case of `CN(Cc1ccccc1)C(=O)c1cc2c(=O)n(C)c3ccccc3c2s1`, the Potency result is “inactive”.

Regarding `COc1ccccc1-c1cc2nc(C)c(CCC(=O)O)c(C)n2n1`, the Potency entry is “inactive”.

Regarding `CCOC(=O)C1=C(NC(=S)NC(=O)c2ccccc2)c2ccccc2CC1(C)C`, the Potency entry is “inactive”.

As for `Cc1ccc(Cn2c(=O)n(CCCC(=O)NCc3ccccc3Cl)c(=O)c3ccccc32)cc1`, the Potency entry was “inactive”.

With `COc1cccc2c1CCC(NC(C)=O)C2=O` (stereo unspecified), the Potency result is “inactive”.

In the case of `CCn1nccc1C(=O)Nc1ccc(S(=O)(=O)NC23CC4CC(CC(C4)C2)C3)cc1`, the Potency entry was “inactive”.

As to `O=C(CSc1ccccc1)Nc1cccc(S(=O)(=O)N2CCOCC2)c1`, the Potency entry was “inactive”.

Regarding `O=C(COc1ccccc1Cl)Nc1ccc2nc(SCC(=O)N3CCCC3)sc2c1`, the Potency entry is “inactive”.

Take `CC1CCC2(CC1)N=C(c1ccccc1)C(=O)N2CC(=O)Nc1ccc(F)c(Cl)c1` (stereo unspecified): the Potency result is “inactive”.

Consider `Cc1ccc(CCN2CC(C(=O)NCCc3ccccc3)CC2=O)cc1` (stereo unspecified), for which the Potency entry is “inactive”.

`CCCn1nc(C(=O)OCc2nc(N)nc(Nc3ccccc3C)n2)c2ccccc2c1=O`: the Potency result is “inactive”.

Consider `CCCCCC(=O)Nc1ccc(-c2cn3cccnc3n2)cc1`, for which the Potency result was “inactive”.

Turning to `Cc1ccccc1OCC(=O)Nc1ccc(N2CCN(C(=O)C(C)C)CC2)c(Cl)c1`, the Potency is 25.1 µM (active).

In the case of `COC(=O)c1ccc2nc(-c3ccc(F)cc3)c(Cc3ccc(C)cc3)n2c1`, the Potency result is “inactive”.

Regarding `CCN(CC)CCN(C)C(c1ccnc2ccccc12)c1nnnn1-c1ccc2c(c1)OCCO2` (stereo unspecified), the Potency entry was “inactive”.

As to `CC1CCN(S(=O)(=O)c2ccc3c(ccn3CCC(=O)NCc3ccc(N(C)C)cc3)c2)CC1`, the Potency result is “inactive”.

As to `CCn1nnnc1SCC(=O)c1ccc(C)cc1C`, the Potency result is “inactive”.

For the compound `Cc1nc2sc(C(=O)c3ccccc3)c(N)c2c2c1CCCC2`, the Potency is 22.4 µM (active).

Turning to `Cc1c(NC(=S)NC(=O)CCc2ccccc2)c(=O)n(-c2ccccc2)n1C`, the Potency result was “inactive”.

With `CC1CCC(N2CC(=O)N(CCC3=CCCCC3)C(c3ccc(F)cc3)C2=O)CC1` (stereo unspecified), the Potency result was “inactive”.

With `Cc1ccc(C(=O)Nc2cc3c(cc2N2CCCC2)n(C)c(=O)c(=O)n3C)cc1`, the Potency result was “inactive”.

As to `CCOC(=O)N1CCc2c(sc3c2C(=O)NC(c2ccccc2F)N3)C1` (stereo unspecified), the Potency entry was “inactive”.

Take `COc1ccc(-c2cn3nc(N4CCC(C(=O)Nc5cccc(C)c5C)CC4)sc3n2)cc1`: the Potency entry was “inactive”.

For `Cc1ccc(C(=O)CC2(O)C(=O)N(CCc3ccccc3)c3ccc(Br)cc32)cc1` (stereo unspecified), the Potency was 35.5 µM (active).

Regarding `CSCc1cc(N2CCOCC2)nc(SCc2ccc(Cl)cc2Cl)n1`, the Potency was 22.4 µM (active).

With `CCCn1c(=O)c(-c2ccccc2)c(O)c2ccccc21`, the Potency is 22.4 µM (active).

Consider `CC(C)Cn1c(C2CC(=O)N(c3ccccc3Cl)C2)nc2ccccc21` (stereo unspecified), for which the Potency entry was “inactive”.

Consider `CC(C)(C)NC(=O)Cn1cnc2cc([N+](=O)[O-])ccc2c1=O`, for which the Potency entry was “inactive”.

`O=C(N/N=C\c1ccc(-c2ccc(Cl)c(Cl)c2)o1)C(=O)N1CCCC1`: the Potency entry is “inactive”.

Consider `CCNS(=O)(=O)c1cc(-c2nnc(Nc3cccc(C(F)(F)F)c3)c3ccccc23)ccc1C`, for which the Potency result was “inactive”.

On to `O=C(CCSc1ccccc1)NCCSc1ccccn1`, for which the Potency entry was “inactive”.

As to `COc1ccc(/C=C/c2nc(C#N)c(NCc3ccc(F)cc3)o2)cc1OC`, the Potency entry was “inactive”.

As to `Cc1nc(-c2ccc(F)cc2)c(CC(=O)Nc2cc(S(=O)(=O)N3CCCCC3)ccc2C)s1`, the Potency result is “inactive”.

`CC(/C=C/c1ccco1)=N/NC(=O)C1COc2ccccc2O1` (stereo unspecified): the Potency result was “inactive”.

As to `CN(C(=O)c1cc2c(=O)n3ccccc3nc2s1)C1CCCCC1`, the Potency was 14.1 µM (active).

In the case of `Cc1ccc(-c2nnc3c4ccccc4c(C)nn23)cc1NC(=O)c1cccc(Br)c1`, the Potency result is “inactive”.

As for `COc1ccc(C(=O)NCC2CCCCC2)cc1S(=O)(=O)N1CCCC1`, the Potency result was “inactive”.

For `COc1ccccc1-c1cc(C(F)(F)F)nc(S(=O)(=O)CCCC(=O)Nc2ccc(F)cc2F)n1`, the Potency is 14.1 µM (active).

In the case of `Cc1ccc(C(=O)N/N=C\c2cc(Br)c(Br)o2)cn1`, the Potency result is “inactive”.
